Experimental findings from PubChem BioAssay are described below.

Assay [1] relates to Wnt5a (protein binding on small-molecule microarray). Description: small molecules binding Wnt5a protein – biophysical, small-molecule microarray, 635/667 nm fluorescence, primary screen (AID 1142).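 Note: fluorescence read at 667 nm with signal to noise per printed feature.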 To be noted: 635 nm fluorescence, higher = more signal.
Assay [2] is described as follows: ATP-based viability of Huh7 replicon cells – cell-based, CellTiter-Glo luminescence, basal, 48 h, cytotoxicity control for HCV replication inhibitor project, primary screen (AID 1143).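 Note: Huh7 hepatoma cells carrying a hepatitis C replication reporter with no stimulus; test concentration not given here.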 As to conditions: higher = more signal, called active from +8 up or from −8 down. Background: In antiviral work, replicon cells carry a viral genome segment that copies itself.
Assay [3] can be described thus: Pseudomonas biofilm growth suppression – PAO1 strain, BacTiter-Glo luminescence, LB-PBS, primary screen (AID 1144). As to conditions: P. aeruginosa PAO1 biofilm, 12 h, higher = more signal.
Assay [4] can be described thus: basal CRE-LacZ reporter activity in PC12 – cell-based, unstimulated, primary screen (AID 1145). To be noted: no forskolin, luminescence, 4.5 h, higher = more signal, called active from +8 up or from −8 down.
The nature of assay [5]: forskolin-driven CRE-LacZ activity in PC12 – cell-based, CRE-LacZ reporter, forskolin-stimulated, primary screen (AID 1146).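 Note: PC12 cells with 6xCRE LacZ reporter stimulated by forskolin 10 µM; beta-galactosidase reporter signal reflecting CREB driven transcription.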 As to conditions: luminescence, 4.5 h, higher = more signal, called active from +8 up or from −8 down.
The target in assay [6] is Streptavidin (Streptomyces avidinii) (UniProt P22629). Description: compounds binding control protein streptavidin – biophysical, small-molecule microarray, 635/667 nm fluorescence, artefact control for SMM compound annotation, primary screen (AID 1147).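 Note: signal reflects streptavidin binding to arrayed compounds as a control protein.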 As to conditions: higher = more signal.
Streptavidin (Streptomyces avidinii), sequence (P22629 whole entry, looked up): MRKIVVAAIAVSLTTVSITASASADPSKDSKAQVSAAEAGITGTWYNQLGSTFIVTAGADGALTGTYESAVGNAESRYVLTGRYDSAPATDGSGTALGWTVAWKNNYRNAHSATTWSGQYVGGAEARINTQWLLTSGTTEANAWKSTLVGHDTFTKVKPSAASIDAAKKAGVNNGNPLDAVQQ
The nature of assay [7]: probe aInhba binding on compound microarray – biochemical, small-molecule microarray, 635/667 nm fluorescence, primary screen (AID 1148).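 Note: score merges 667nm spot fluorescence with signal-to-noise for antibody binding to printed compounds.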 As to conditions: higher = more signal.
In assay [8] the target is Torsin-1A (Homo sapiens) (UniProt O14656). Description: TOR1A wild-type binding on microarray – cell lysate, small-molecule microarray, lysate, 635/667 nm, primary screen (AID 1149). As to conditions: COS7 hTOR1A-WT lysate, 635 nm fluorescence, higher = more signal.
Torsin-1A (Homo sapiens), sequence (O14656 whole entry, looked up): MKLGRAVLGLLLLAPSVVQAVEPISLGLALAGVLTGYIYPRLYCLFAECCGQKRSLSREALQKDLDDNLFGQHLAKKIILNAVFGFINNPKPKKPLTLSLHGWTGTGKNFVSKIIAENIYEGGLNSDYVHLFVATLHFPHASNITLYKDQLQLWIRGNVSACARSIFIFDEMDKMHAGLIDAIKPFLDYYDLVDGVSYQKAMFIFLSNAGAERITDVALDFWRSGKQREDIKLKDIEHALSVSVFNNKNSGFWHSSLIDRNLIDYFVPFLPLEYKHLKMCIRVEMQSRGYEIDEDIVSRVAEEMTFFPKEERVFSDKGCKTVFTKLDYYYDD
Assay [9] shares this target. Briefly: torsin A mutant lysate binding on microarrays – cell lysate, small-molecule microarray, COS7 lysate, 635/667 nm fluorescence, primary screen (AID 1150).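 Note: score pools 667 nm emission and signal to noise measuring lysate protein binding.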 To be noted: COS7 hTOR1A mutant lysate, 635 nm fluorescence, higher = more signal.
In assay [10] the test system is Sonic hedgehog protein (Shh). Description: Sonic hedgehog microarray binding compounds – biochemical, small-molecule microarray, 635/667 nm fluorescence, primary screen (AID 1151).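 Note: Shh protein binding to compounds spotted on small-molecule microarray slides; score combines spot fluorescence intensity with signal-to-noise across triplicate slides.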 To be noted: 635 nm fluorescence, higher = more signal.

The source made the active and inactive calls. Unless noted, the rule behind the calls is not given here.

For the molecule `COc1cccc([C@@H]2Oc3ccc(OC)cc3C(=O)[C@H]2O)c1`, the composite z-score in assay [1] was 0.115; in [6], 2.33; in [7], -0.152; in the assay with Torsin-1A (Homo sapiens) [8] it was 0.496; in the assay with Torsin-1A (Homo sapiens) [9] it was 0.42; in [10] it was 0.813. Also, the z-score in assay [2] was -4.86 (inactive); in [3], -1.15 (inactive); in assay [4] it was 5.45 (inactive); in [5], -0.344 (inactive).
As for `Cc1ccc(S(=O)(=O)OC[C@H]2CN3[C@H](c4ccc(Br)cc4)[C@@H](C)CC[C@H]3C(=O)O2)cc1`, the composite z-score is 0.114 in [1]; 0.487 in assay [6]; -0.128 in assay [7]; 0.782 with Torsin-1A (Homo sapiens) [8]; 0.44 in the assay with Torsin-1A (Homo sapiens) [9]; 0.362 in assay [10]. In addition, the z-score in assay [2] is -1.25 (inactive); in [3], -1.43 (inactive); in assay [4] it was 2.01 (inactive); in assay [5] it was 0.535 (inactive).
`CO[C@H]1COC(=O)[C@H](C)NC(=O)[C@@H](C)COC(=O)[C@H]2CCCN2C(=O)CC=C[C@H]1C`: the composite z-score was 0.139 in [1]; -0.323 in [6]; -0.121 in assay [7]; -0.0249 with Torsin-1A (Homo sapiens) [8]; 0.182 with Torsin-1A (Homo sapiens) [9]; 1.4 in [10]. Also, the z-score in assay [2] is 0.191 (inactive); in assay [3], -0.312 (inactive); in assay [4], -0.906 (inactive); in assay [5], -0.432 (inactive).
Take `O=C(NN=C1C[C@@H](O)[C@@H](O)[C@@H]2[C@@H]3C(=O)N(C4CCCCC4)C(=O)[C@@H]3CC[C@H]12)OCc1ccccc1`: the composite z-score in [1] is 0.476; in assay [6] it was 0.0049; in assay [7], -0.082; in the assay with Torsin-1A (Homo sapiens) [8], 0.118; with Torsin-1A (Homo sapiens) [9], 0.416; in assay [10], -0.554. Further, the z-score was 0.0552 (inactive) in assay [2], -0.19 (inactive) in [3], 0.338 (inactive) in [4] and -0.0351 (inactive) in assay [5].
`O=C1[C@H]2[C@H]3[C@H](O)[C@H](O)CC(=NOCc4ccccc4)[C@@H]3CC[C@H]2C(=O)N1Cc1ccc2c(c1)OCO2`: the composite z-score in assay [1] was 0.0098; in assay [6] it was 0.193; in assay [7] it was -0.101; with Torsin-1A (Homo sapiens) [8] it was 0.537; with Torsin-1A (Homo sapiens) [9], -0.0537; in assay [10], 0.643. Also, the z-score in assay [2] is 0.445 (inactive); in [3], -0.312 (inactive); in assay [4], 0.0664 (inactive); in [5], -0.174 (inactive).
As for `C[C@@H]1CC[C@H]2C(=O)O[C@@H](Cc3ccccc3)CN2[C@H]1c1ccc(Br)cc1`, the composite z-score in assay [1] is -0.0729; in [6], -0.0253; in assay [7], -0.133; with Torsin-1A (Homo sapiens) [8] it was 0.433; in the assay with Torsin-1A (Homo sapiens) [9] it was 0.533; in assay [10], 0.656. Besides, the z-score in [2] was -0.309 (inactive); in [3], 0.502 (inactive); in assay [4], 0.583 (inactive); in [5], -0.143 (inactive).
In the case of `Cc1ccc(S(=O)(=O)NC(CCc2ccccc2)CC(=O)C(C)(C)C)cc1` (stereo not given), the composite z-score in [1] is 0.375; in [6] it was 0.191; in [7], -0.0986; in the assay with Torsin-1A (Homo sapiens) [8] it was 0.511; with Torsin-1A (Homo sapiens) [9], 0.0204; in [10] it was 0.71. The z-score is -0.482 (inactive) in [2], 1.1 (inactive) in [3], 0.2 (inactive) in assay [4] and -0.37 (inactive) in assay [5].
As to `CC(=O)OC[C@H]1O[C@@H](ON=C(C)CCN2CCCc3nc(C)c(C)cc32)[C@H](OC(C)=O)[C@@H](OC(C)=O)[C@@H]1OC(C)=O`, the composite z-score is 0.237 in [1]; 0.345 in assay [6]; -0.0626 in assay [7]; -0.164 with Torsin-1A (Homo sapiens) [8]; 0.604 with Torsin-1A (Homo sapiens) [9]; 1.06 in assay [10]. Further, the z-score in [2] was -2.36 (inactive); in [3] it was -0.731 (inactive); in assay [4], 1.89 (inactive); in [5] it was -0.112 (inactive).
As to `C=COC[C@@H]1CN2[C@@H](CC[C@@H](C)[C@@H]2c2ccc(Br)cc2)C(=O)O1`, the composite z-score is -0.219 in [1]; -0.505 in [6]; -0.253 in assay [7]; 0.348 in the assay with Torsin-1A (Homo sapiens) [8]; -0.051 in the assay with Torsin-1A (Homo sapiens) [9]; -0.211 in assay [10]. Also, the z-score in assay [2] is -2.67 (inactive); in assay [3], -1.06 (inactive); in assay [4], 6.83 (inactive); in [5] it was -0.544 (inactive).
Consider `C#CCCCON=C1C[C@@H](O)[C@@H](O)[C@@H]2[C@@H]3C(=O)N(C(C)(C)C)C(=O)[C@@H]3CC[C@@H]12`, for which the composite z-score in assay [1] was 0.0416; in assay [6], 0.0462; in assay [7], -0.0762; in the assay with Torsin-1A (Homo sapiens) [8], -0.196; in the assay with Torsin-1A (Homo sapiens) [9] it was 0.348; in assay [10], -1.22. For the same molecule, the z-score in assay [2] is 0.536 (inactive); in assay [3], 0.945 (inactive); in assay [4], 0.785 (inactive); in [5], 0.262 (inactive).
With `CC(C)CON=C1C[C@@H](O)[C@@H](O)[C@@H]2[C@@H]3C(=O)N(c4ccc(F)cc4F)C(=O)[C@@H]3CC[C@H]12`, the composite z-score in assay [1] was 0.0062; in assay [6], 0.9; in [7], -0.243; with Torsin-1A (Homo sapiens) [8] it was 0.224; with Torsin-1A (Homo sapiens) [9], -0.0086; in assay [10], 1.25. Also, the z-score in assay [2] was -0.86 (inactive); in assay [3] it was -0.359 (inactive); in [4], -1.29 (inactive); in [5], -0.907 (inactive).
As for `CC(CCN1CCc2nc(-c3ccccc3)c(-c3ccccc3)cc2C1)=NOC[C@@H](O)COCc1ccco1`, the composite z-score is 0.133 in [1]; 0.526 in assay [6]; -0.0589 in assay [7]; 1.15 in the assay with Torsin-1A (Homo sapiens) [8]; 1.25 with Torsin-1A (Homo sapiens) [9]; 1.31 in assay [10]. Besides, the z-score is 0.42 (inactive) in [2], -0.255 (inactive) in assay [3], -0.878 (inactive) in assay [4] and -0.724 (inactive) in assay [5].
On to `Cn1c(=O)n2n(c1=O)[C@H]1[C@H](O)[C@@H]3O[C@@H]3C(=O)[C@H]1CC2`, for which the composite z-score in assay [1] was 0.0242; in [6] it was 0.924; in assay [7], -0.041; in the assay with Torsin-1A (Homo sapiens) [8] it was 0.961; with Torsin-1A (Homo sapiens) [9] it was 0.198; in assay [10], 0.537. Besides, the z-score in [2] is 0.0801 (inactive); in assay [3], 0.0513 (inactive); in assay [4], -1.29 (inactive); in [5], -0.69 (inactive).
`CO[C@H](C1CCCCC1)[C@H](C)C=CCC(=O)OCCCc1ccccc1`: the composite z-score in [1] is -0.125; in [6], 0.203; in [7], -0.416; with Torsin-1A (Homo sapiens) [8] it was 0.113; with Torsin-1A (Homo sapiens) [9], 0.171; in assay [10], -0.057. Also, the z-score in assay [2] is 0.419 (inactive); in assay [3], -0.294 (inactive); in [4], 0.248 (inactive); in assay [5], -0.468 (inactive).
